Screening results from PubChem.
Marburg entry inh: blocks Marburg virus binding to or entry into cells; Marburg virus pseudotyped entry inhibition, cell reporter; Potency, µM (highest dose often 37.8 µM), for the others: at the top dose activity change, negative = inhibition, usual class: inhibitors; hit rate 1.8% among 300,000; AID 540276; calls by dose curve; tested in HEK293 cells; also: potency is read from the fitted curve at half-maximal effect
Lassa entry inh: inhibitors of Lassa virus binding or cell entry. Lassa virus pseudotype entry inhibition, cell reporter. Potency, µM (series often up to 37.9 µM), for inactives: top-dose activity change, negative = inhibition, hits mostly inhibitors. hit rate 1.2% among 300,000. AID 540256; calls by dose curve; tested in HEK293 cells; also: potency is read from the fitted curve at half-maximal effect; nearly all actives have a fitted effect of over 50% in size
FMDV inh: foot and mouth disease virus antiviral activity. FMDV antiviral cell-based qHTS. Potency, µM (top dose mostly 57.9 µM), for the others: at the top dose activity change, negative = inhibition, actives largely listed as inhibitors. hit rate 1.2% among 410,000. AID 1159524; calls by dose curve; tested in HEK293T cells; also: read-out not given here; potency is read from the fitted curve at half-maximal effect; nearly all actives have a fitted effect of over 45% in size
HCV inh: inhibitors of hepatitis C virus infection. AID 651820. hit rate 3.4% among 340,000. Potency, µM (highest dose often 41.8 µM), for the others: at the highest dose activity change, negative = inhibition, most hits filed as inhibitors. Huh7.5.1 HCVcc-Cre infection, luciferase reporter, 44 h; active = well fitted inhibition curve with a large enough effect; inconclusive = small, poorly fitted or top-dose-only effect, or another doubt; inactive = no such curve, though single readings can be large or run the other way; also: potency is read from the fitted curve at half-maximal effect
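Luciferase read-out (15 sec integration) after a 15 min room-temperature substrate step quantifies HCVcc-Cre infection. Cells, 1,000 per well, had compound added 4 h post-plating, then virus at ~0.5 moi, and were cultured 44 h.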
HCMV antiviral: human cytomegalovirus inhibition; AID 1259415; HFF cells, HCMV-luciferase reporter, 72 h; active compounds read low; hit rate 4.5% among 410,000; activity change, negative = inhibition, % at 57.5 µM; in the data active = activity change below about -60%; inconclusive = no clear call, values can overlap the other calls; inactive = above about -39%
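Screen run at 2 compound doses on HFFs infected with reporter HCMV, MOI 1 PFU/cell. Luciferase activity from cell lysates at 72 h post infection gave inhibition relative to buffer-only and Salinomycin wells.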
* marks the source's active call; other numbers are inactive results; ? = inconclusive; · = no result given; ! = not confirmed by another sample; [ ] = dose if it differs, or a comment. Shown are actives, neighbours in structure and some others; about 7.9% of the full set was active somewhere. % is scaled to controls: 0 for no effect and ±100 for the full control effect.

SMILES	Marburg entry inh	Lassa entry inh	FMDV inh	HCV inh	HCMV antiviral
Cc1cc(C)cc(-n2c3ccc(NC(=O)Cc4cccc5ccccc45)cc3c(=O)n2C)c1	·	·	-5.8%	·	-70.5*
Nc1c(Br)cc2c([nH]c(=O)c3ccccc32)c1Br	-1.5%	-6.9%[46.1 µM]	-15.0%	?	-25.3
O=C(/C=C/c1ccccc1)Nn1c(-c2cccs2)nc2ccccc2c1=O	-2.6%	-2.0%	-9.0%	-14.9%	-60.9*
COC(=O)C1CCN(C(c2cccs2)c2sc3nc(C)nn3c2O)CC1 (stereo not given)	·	·	-14.0%	2.0%	-14.1
CCCc1nc2ccccc2c(=O)n1CCc1ccccc1	?	2.51µM*	?	?	-26.0
Cc1ccc(NC(=O)N2CCCN(Cc3ccc(F)cc3)C2)cc1C	6.31µM*	-17.0%	-22.4%	?	16.7
O=C1c2ccccc2C(=O)C1c1ccc(O)cc1	8.9%[46.1 µM]	-23.6%[46.1 µM]	3.8%	?	-61.4*
COc1ccc(CCn2c(C)cc(C(=O)CSc3nnc(N)s3)c2C)cc1	?	?	28.2µM*	-26.7%	·
CCOC(=O)Cn1nc(-c2ccccc2)nc1-c1ccccc1	-18.6%	3.6%	20.1%	3.3%	55.6
O=C(Nc1ccccc1)C1=C[C@@H](C2CCCCC2)C[C@@H](OCc2ccc(CO)cc2)O1	·	·	2.7%	?	-60.1*
O=C(Nc1ccc(S(=O)(=O)Nc2ccc(F)cc2)cc1)c1ccc(CN2CCOCC2)cc1	?	?	?	1µM*	-64.6*
CN1c2ccccc2C(C)(C)C12C=Nc1c(cc(N3CCOCC3)c3ccccc13)O2 (stereo not given)	?	?	?	6.4%	-74.1*
C/C(CCC(C)C)=N\NC(=O)COc1ccccc1-c1ccccc1	?	?	-10.5%	-4.7%	-90.0*
COc1ccc(OC)c(C(=O)CN2C(=O)NC(C)(c3ccccc3)C2=O)c1 (stereo not given)	?	-23.8%	-12.4%	1.5%	-60.7*
COc1ccc(CCNS(=O)(=O)c2cc(-c3onc(C)c3C)ccc2OC)cc1OC	·	-10.2%[46.1 µM]	30.2%	·	-10.6
CSc1ccccc1C(=O)NCC1Cc2cccc(-c3ncccc3C)c2O1 (stereo not given)	·	·	-4.7%	·	·
COc1cc2ncnc(NCCc3ccccc3)c2cc1OC	·	·	20µM*	11.2µM*	?
CCOC(=O)C1CCN(C(c2cccs2)c2sc3nc(C)nn3c2O)CC1 (stereo not given)	·	·	-12.1%	-6.6%	-61.9*
Cc1ccc(S(=O)(=O)NC2c3cccc4cccc(c34)C2Sc2nc(C)cc(C)n2)cc1 (stereo not given)	17.8µM*	?	4.3%	?	1.4
CCCC(=O)OCCNc1cc(Sc2nccn2C)c2nonc2c1[N+](=O)[O-]	?	?	35.5µM*	?	53.5
CCOC(=O)c1ccccc1NC(=O)c1ccc(N(C)S(C)(=O)=O)cc1	-4.3%	-13.4%	·	10µM*	-16.4
CC1CCCN(CCCN2C(=O)C3C(C(=O)Nc4cccc(Cl)c4)C4C=CC3(O4)C2C(=O)NC2CCCCC2)C1 (stereo not given)	?	-19.7%[46.1 µM]	-8.9%	1.7%	34.8
Cc1cc2c(c(-c3ccc(Cl)cc3)c1)OC(CNC(=O)CCC(=O)N(C)C)C2 (stereo not given)	·	·	-1.3%	·	·
O=C(Nc1ccc(NC(=O)c2cc3ccccc3o2)cc1)c1ccc2c(c1)OCCO2	?	-17.7%	?	?	?
CN(C)Cc1csc(NC(=O)Nc2ccccc2C(C)(C)C)n1	·	·	-14.3%	·	-76.0*
SMILES	Marburg entry inh	Lassa entry inh	FMDV inh	HCV inh	HCMV antiviral
N#CC(C(=S)Nc1ccccc1)c1nc2ccccc2[nH]1 (stereo not given)	·	·	-9.3%	-21.5%	-30.7
Cc1ccnc(NC(=O)/C=C/c2ccccc2Cl)c1	2.59µM*	?	?	?	-1.6
Cc1cncn1CCc1nc2c3ccccc3nc(SCC(=O)Nc3cccc(Cl)c3)n2n1	6.51µM*	?	-17.0%	?	-105.0*!
C[C@]12CC[C@@H]3c4ccc(O)cc4[C@@H](O)C[C@H]3[C@@H]1CC[C@@H]2O	-4.3%	-19.0%	·	-5.3%[8.37 µM]	·
COc1ccc(S(=O)(=O)N2CCC3(CC2)OCCN3S(=O)(=O)c2c(C)cc(C)cc2C)cc1	?	?	8.6%	?	?
COc1cc(OC)c(OC)cc1CN(C)CC1CCCN(CCc2ccccc2F)C1 (stereo not given)	·	·	0.0%	14.1µM*	-2.5
O=C(CN1CCCC1)Nc1ccc(Oc2ccc(NC(=O)CN3CCCC3)cc2)cc1	2.06µM*	13µM*	-14.1%	?	-17.7
COc1ccc(C(=O)N/N=C(\C)c2ccccn2)cc1OC	6.31µM*	5.62µM*	?	?	-111.6*
Cc1cc(/C([O-])=C(/C(=S)Nc2ccc(F)cc2)[n+]2ccccc2)c(C)n1-c1ccc(F)cc1	10.1%	-2.1%	-5.7%	14.1µM*	13.2
CC(=O)N1CCN([C@@H]2c3cccc4cccc(c34)[C@H]2NS(=O)(=O)c2ccccc2)CC1	-6.8%	·	·	·	·
Cc1nc(=S)c2ccccc2[nH]1	10.1%	6.4%	-2.7%	?	114.3
COc1ccc(C(=O)NCCn2cc(SCc3ccc(C(F)(F)F)cc3)c3ccccc32)cc1OC	?	-11.9%[46.1 µM]	22.4µM*	·	-62.4*
COc1ccc(/C=C/C(=O)c2ccc3c4c(cccc24)CC3)cc1OC	?	?	17.8µM*	?	?
CN(c1ccccc1)S(=O)(=O)c1cccc(NC(=O)c2ccncc2)c1	·	·	?	10µM*	?
CN(C)CC(C)(O)c1ccc2c(c1)CN(Cc1cn(C)c3ccccc13)CCO2 (stereo not given)	·	·	-11.5%	·	·
Nc1cc(-c2cccc(F)c2)nn1S(=O)(=O)c1cccc2nsnc12	·	·	-2.2%	-3.2%	-101.4*
C=CCOc1cccn2c(N(C)C(=O)c3ccc(OC)cc3)c(CC)nc12	·	·	-20.2%	·	-20.2
CC1(C(=O)O)CCN1C(=O)c1ccccc1F (stereo not given)	·	·	5.01µM*	·	-1.1
O=c1[nH]c2ccc(Cl)cc2c(-c2ccccc2)c1N1CCN(c2ccccn2)CC1	2.31µM*	?	8.1%	?	-2.0
